# Values joined by “and” are separate entries in the source; they are usually repeats but may differ in a detail not shown here. Identical values can stand only once. Inconclusive results are not listed. Active and inactive are the calls of the source. Calls come from the whole dose curve; as a rule, active = well fitted curve in the direction sought with a large enough effect in the repeat runs; inconclusive = weak or mixed curves; inactive = no such curve, though single readings can be large; an effect the other way counts as inactive or inconclusive.
# Experiment: qHTS RealTime-Glo MT Cell Viability Assay in HEK293 cells - 16 hour (AID 1224872); note: nearly all actives have a fitted effect of over 50% in size; for activity change, negative = cytotoxicity: top concentration of the series differs between compounds
# Details: RealTime-Glo luminescence; series mostly up to 76.8 µM; activity change, negative = cytotoxicity: at the top concentration
# How it was run: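 Assay medium contained NanoLuc luciferase plus cell-permeant prosubstrate, added with HEK293 cells at 600 cells/well. After 5 h at 37 C/5% CO2 compounds were added; plates stayed at 37 C for 40 h with serial luminescence reads.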
# % is set by controls: 0 for no effect and ±100 for the full control effect; potency is the fitted concentration of half-maximal effect.
SMILES,"activity change, negative = cytotoxicity",Potency
Cc1ccc(-c2c(Cl)nc(C#N)n2S(=O)(=O)N(C)C)cc1,-10.8% (inactive),
COc1cc(CC(C)N)cc2c1OCO2 (centres undefined),-16.7% (inactive),
O=C(O)CC(Cl)C(=O)O (centres undefined),-11.2% (inactive),
CCOP(=S)(OCC)SCn1nnc2ccccc2c1=O,,21.9 µM (active)
CN1C(=O)C(O)N=C(c2ccccc2)c2cc(Cl)ccc21 (centres undefined),-26.3% (inactive),
CCN(C)N=O,0.463% (inactive),
C(=NC1CCCCC1)=NC1CCCCC1,,19.6 µM (active) and 19.5 µM (active)
CC(C)O.CC(C)O.OCCN(CCO)CCO.OCCN(CCO)CCO.[Ti],18.1% (inactive),
O=Cc1ccc2c(c1)OCO2,0.909% (inactive),
Cc1ccccc1C(=O)Nc1cccc(OC(C)C)c1,-30% (inactive),
IC(I)=C(I)I,,9.77 µM (active)
Nc1ccc([N+](=O)[O-])cc1[N+](=O)[O-],-19.2% (inactive),
O=C(O)C(F)(F)C(F)(F)C(F)(F)C(F)(F)C(F)(F)C(F)(F)C(F)(F)C(F)(F)C(F)(F)F,-2.26% (inactive),
COC(=O)C(Br)CBr (centres undefined),-3.47% (inactive),
Clc1ccc(C2(Cn3cncn3)CC(Br)CO2)c(Cl)c1 (centres undefined),,24.4 µM (active)
O=[N+]([O-])c1ccccc1CCl,7.35% (inactive),
C=CC(=O)OCCCCO,-2.03% (inactive),
II,-22.1% (inactive),
CCOP(=O)(OCC)Oc1ccc([N+](=O)[O-])cc1,,inactive
C=CC(=O)OCC(C)O (centres undefined),14% (inactive),
CN(C)c1ccc(N(C)C)cc1,-20.5% (inactive),
CC(C)=CCOc1c2occc2cc2ccc(=O)oc12,-13.7% [at 35.3 µM] (inactive),
c1ccc(CN2CCNCC2)cc1,0.387% [at 200 µM] (inactive),
O=C(CCl)c1ccc(Cl)cc1Cl,,4.25 µM (active)
COCCOCCO,-3.06% (inactive),
CC1(C)[C@H](C=C(Cl)Cl)[C@@H]1C(=O)O[C@@H](C#N)c1cccc(Oc2ccccc2)c1,-3.1% (inactive),
CCC(C)(NC(=O)c1cc(Cl)c(C)c(Cl)c1)C(=O)CCl (centres undefined),,27.7 µM (active)
CO/N=C(/C(=O)OC)c1ccccc1COc1ccccc1C,20.6% (inactive),

# Experiment: qHTS RealTime-Glo MT Cell Viability Assay in HepG2 cells - 8 hour (AID 1224873); note: nearly all actives have a fitted effect of over 55% in size
# Details: RealTime-Glo luminescence; series mostly up to 76.8 µM; viability change, negative = cytotoxic: at the top concentration
# How it was run: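 HepG2 cells mixed with RealTime-Glo MT reagents (NanoLuc plus cell-permeant prosubstrate) were seeded at 600 cells/well, incubated 5 h at 37 C/5% CO2, then pinned with compounds in DMSO; nonlytic luminescence tracked viability during 40 h treatment.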
SMILES,"viability change, negative = cytotoxic",Potency
Cc1ccc(-c2c(Cl)nc(C#N)n2S(=O)(=O)N(C)C)cc1,-12.4% (inactive),
CCCN(CC1CC1)c1c([N+](=O)[O-])cc(C(F)(F)F)cc1[N+](=O)[O-],-11.7% (inactive),
COc1cc(CC(C)N)cc2c1OCO2 (centres undefined),0.755% (inactive),
O=C(O)CC(Cl)C(=O)O (centres undefined),-0.186% (inactive),
CCCN(CCCl)c1c([N+](=O)[O-])cc(C(F)(F)F)cc1[N+](=O)[O-],-25.2% (inactive),
CN1C(=O)C(O)N=C(c2ccccc2)c2cc(Cl)ccc21 (centres undefined),-6.34% (inactive),
CCN(C)N=O,-1.01% (inactive),
CC(C)O.CC(C)O.OCCN(CCO)CCO.OCCN(CCO)CCO.[Ti],1.82% (inactive),
O=Cc1ccc2c(c1)OCO2,1.35% (inactive),
CCOC(=O)CBr,2.37% (inactive),
Cc1ccccc1C(=O)Nc1cccc(OC(C)C)c1,-9.37% (inactive),
IC(I)=C(I)I,,1.55 µM (active)
O=C(Nc1ccccc1)Nc1ccnc(Cl)c1,-18.2% (inactive),
Nc1ccc([N+](=O)[O-])cc1[N+](=O)[O-],-11.1% (inactive),
O=C(O)C(F)(F)C(F)(F)C(F)(F)C(F)(F)C(F)(F)C(F)(F)C(F)(F)C(F)(F)C(F)(F)F,4.6% (inactive),
COC(=O)C(Br)CBr (centres undefined),2.38% (inactive),
Clc1ccc(C2(Cn3cncn3)CC(Br)CO2)c(Cl)c1 (centres undefined),-19.7% (inactive),
[CH3][Sn]([CH3])([Cl])[Cl],,inactive
O=[N+]([O-])c1ccccc1CCl,-0.556% (inactive),
COC(=O)C(C)N(C(=O)Cc1ccccc1)c1c(C)cccc1C (centres undefined),-19.5% (inactive),
CCOP(=O)(OCC)O/C(=C/Cl)c1ccc(Cl)cc1Cl,-20.1% (inactive),
CCOP(=O)(OCC)Oc1ccc([N+](=O)[O-])cc1,,inactive
C=CC(=O)OCC(C)O (centres undefined),-14% (inactive),
CN(C)c1ccc(N(C)C)cc1,-25.9% (inactive),
c1ccc(CN2CCNCC2)cc1,4.79% [at 200 µM] (inactive),
COCCOCCO,6.61% (inactive),
C/C(=C\c1ccccc1)[N+](=O)[O-],-22.2% (inactive),
CC1(C)[C@H](C=C(Cl)Cl)[C@@H]1C(=O)O[C@@H](C#N)c1cccc(Oc2ccccc2)c1,-23.5% (inactive),
CO/N=C(/C(=O)OC)c1ccccc1COc1ccccc1C,-11.5% (inactive),

# Experiment: qHTS RealTime-Glo MT Cell Viability Assay in HEK293 cells - 40 hour (AID 1224874); note: nearly all actives have a fitted effect of over 50% in size
# Details: RealTime-Glo luminescence; max response: stronger effect = lower value
# How it was run: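 HEK293 + NanoLuc + prosubstrate, 600 cells/well; 5 h, 37 C/5% CO2; compound 23 nL in DMSO by pintool; 37 C; luminescence read at 0, 8, 16, 24, 32 and 40 h time points.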
SMILES,max response,Potency
CCCN(CC1CC1)c1c([N+](=O)[O-])cc(C(F)(F)F)cc1[N+](=O)[O-],9.65% (inactive),
COc1cc(CC(C)N)cc2c1OCO2 (centres undefined),-17.7% (inactive),
O=C(O)CC(Cl)C(=O)O (centres undefined),0.924% (inactive),
CCCN(CCCl)c1c([N+](=O)[O-])cc(C(F)(F)F)cc1[N+](=O)[O-],1.89% (inactive),
CCOP(=S)(OCC)SCn1nnc2ccccc2c1=O,,19.5 µM (active)
CCN(C)N=O,2.13% (inactive),
C(=NC1CCCCC1)=NC1CCCCC1,,17.5 µM (active) and 24.5 µM (active)
CC(C)O.CC(C)O.OCCN(CCO)CCO.OCCN(CCO)CCO.[Ti],16.3% (inactive),
O=Cc1ccc2c(c1)OCO2,0.0881% (inactive),
CCOC(=O)CBr,-15% (inactive),
IC(I)=C(I)I,,6.16 µM (active)
O=C(Nc1ccccc1)Nc1ccnc(Cl)c1,,19.5 µM (active)
Nc1ccc([N+](=O)[O-])cc1[N+](=O)[O-],-23.5% (inactive),
O=C(O)C(F)(F)C(F)(F)C(F)(F)C(F)(F)C(F)(F)C(F)(F)C(F)(F)C(F)(F)C(F)(F)F,1.42% (inactive),
COC(=O)C(Br)CBr (centres undefined),-3.92% (inactive),
Clc1ccc(C2(Cn3cncn3)CC(Br)CO2)c(Cl)c1 (centres undefined),,21.7 µM (active)
O=[N+]([O-])c1ccccc1CCl,8.2% (inactive),
C=CC(=O)OCCCCO,18.2% (inactive),
CCOP(=O)(OCC)O/C(=C/Cl)c1ccc(Cl)cc1Cl,,19.5 µM (active)
II,-3.85% (inactive),
C=CC(=O)OCC(C)O (centres undefined),21.2% (inactive),
CC(C)=CCOc1c2occc2cc2ccc(=O)oc12,-18% (inactive),
c1ccc(CN2CCNCC2)cc1,3.29% (inactive),
O=C(CCl)c1ccc(Cl)cc1Cl,,17.3 µM (active) and 2.39 µM (active)
C/C(=C\c1ccccc1)[N+](=O)[O-],,11 µM (active)
CC1(C)[C@H](C=C(Cl)Cl)[C@@H]1C(=O)O[C@@H](C#N)c1cccc(Oc2ccccc2)c1,0.601% (inactive),
CCC(C)(NC(=O)c1cc(Cl)c(C)c(Cl)c1)C(=O)CCl (centres undefined),,13.9 µM (active)

# Reference: PubChem BioAssay (Tox21)
